Autofluor counter – flagged as autofluorescent in microsphere protease counterscreen. fluorescence intensity (concentration not given with the values). 360,000 compounds, 3.1% hits. compound autofluorescence counterscreen, microsphere flow cytometry; hits give high values; in the data active means fluorescence intensity above about 16000; inconclusive means no clear call, values can overlap the other calls
BoNT A protease – BoNT A light chain protease inhibition. multiplex microsphere protease substrate cleavage, flow cytometry. inhibition, % at 10 µM. 360,000 compounds, 0.17% hits; further: plate controls were buffer without enzyme for full effect and enzyme alone for no effect
Anthrax LF inh2 – inhibitors of Bacillus anthracis lethal factor protease | multiplex microsphere protease cleavage assay, LF | P15917 | AID 588501 | 360,000 compounds, 0.12% hits | inhibition, % at 10 µM; further: plate controls were buffer without enzyme for full effect and enzyme alone for no effect
BoNT-F LC inh – inhibitors of Botulinum neurotoxin F light chain protease; Multiplex microsphere protease cleavage assay, flow cytometry; inhibition, % at 10 µM; 360,000 compounds, 0.22% hits; in the data active means inhibition above about 35%, passing the limit was not always enough; inconclusive means no clear call, values can overlap the other calls; further: plate controls were buffer without enzyme for full effect and enzyme alone for no effect
* marks the source's active call; other numbers are inactive results; ? = inconclusive. This is a sample that favours compounds with a hit; in the whole collection about 3.5% have one here. Unless noted, no stated cut-off is given here; in the data, active means inhibition above about 30%; inconclusive means no clear call, values can overlap the other calls; inactive means below that.

SMILES | Autofluor counter | BoNT A protease | Anthrax LF inh2 | BoNT-F LC inh
CCN(CC)C(=O)c1ccc(Nc2nnc(C)c3ccccc23)cc1 | 24503* | -2.5 | -0.1 | -3.4
O=C1CC(c2ccccc2)CC(O)=C1C=NC1CCCCC1 (stereo unspecified) | 23531* | -2.7 | -0.1 | -1.9
O=C(OCc1ccccc1)N1CCC2CC1c1ccc(/C=C/CCCCl)cc12 (stereo unspecified) | 4335 | 0.7 | -2.4 | -5.6
COc1ccc(CN2C(=O)C(CC(=O)NCc3ccco3)CC(C(=O)N(C(C)C)C(C)C)=C2C)cc1 (stereo unspecified) | 2930 | -0.1 | 5.6 | 4.4
CNC[C@@H]1OCc2ccccc2-c2c(n(C)c3ccccc23)C(=O)N([C@H](C)CO)C[C@@H]1C | 3785 | -0.5 | -4.3 | -10.2
O=C(Nc1ccc(S(=O)(=O)N2CCCc3ccccc32)cc1)C1CCCO1 (stereo unspecified) | 17480* | -5.6 | -3.0 | -3.2
COc1ccc(CCNC(=O)c2cc(-c3cc(Cl)cc(Cl)c3)oc2C)cc1 | 21204* | 2.2 | -6.7 | 4.0
CCCCCCn1cc(CN2CC(N3CCCC3)CS2(=O)=O)nn1 (stereo unspecified) | 4636 | -1.1 | -7.4 | -5.5
O=C(Nc1cccs1)NC1CCCC1 | 3254 | -0.3 | -0.7 | 0.9
CC1CCc2sc(C(=O)NCCCn3ccnc3)cc2C1 (stereo unspecified) | 4998 | 0.1 | 2.7 | -2.9
CCNS(=O)(=O)c1ccc2c(c1)n(C)c(=O)n2C | 22262* | 3.6 | 1.1 | 2.3
C[C@H](N)c1nnc(SCc2ccc(Cl)cc2Cl)o1 | 25593* | -4.6 | -4.1 | -9.5
COc1ccc(/C=C/C(=O)C2CC2)cc1COc1cccc(C)c1C | 3816 | 4.4 | 30.7* | 3.9
COc1ccc(-c2nnc(SCCC(=O)O)n2C)cc1OC | 5130 | -0.5 | 2.3 | 2.3
COc1cccc(-c2cc(C(F)(F)F)n3nc(N)nc3n2)c1 | 5309 | -0.7 | -0.8 | -3.7
Cc1nnc(NC(=O)C2CCCCC2)s1 | 22880* | ? | -3.2 | -3.8
Cc1ccc(NC(=O)COC(=O)CN2C(=O)c3ccccc3C2=O)cc1 | 8747 | 1.7 | 0.5 | 0.2
CCOC(=O)COc1ccccc1-c1ccno1 | 21115* | ? | -3.3 | -7.5
CCOc1ccc(N2C(=O)Cc3ccccc3C2=O)cc1 | 4047 | 2.5 | 1.1 | 5.8
Cc1ccc(S(=O)(=O)N(CC(=O)N/N=C/c2ccco2)Cc2ccccc2)cc1 | 22458* | ? | -3.8 | 1.5
COc1cc2c(cc1NS(=O)(=O)N1CCCCC1)oc1ccccc12 | 23461* | -4.0 | -5.5 | -4.9
Cc1cccc(CN(CC(=O)N/N=C/c2ccco2)S(=O)(=O)c2ccc(Cl)cc2)c1 | 6024 | -0.1 | 2.8 | 2.6
Cc1ccccc1C1=NCC(=O)N(CC(=O)N2CCCCC2)c2sc(C)c(C)c21 | 22255* | ? | 0.3 | -2.2
O=C(NNC(=S)Nc1ccccc1)C1CC1 | 5187 | -0.1 | -1.7 | -3.7
Cc1onc(-c2ccccc2)c1C(=O)N1CCCC(C)(C(=O)NS(=O)(=O)C2CC2)C1 (stereo unspecified) | 2798 | -0.4 | -16.1 | -6.8
SMILES | Autofluor counter | BoNT A protease | Anthrax LF inh2 | BoNT-F LC inh
COc1cc(C(=O)NC2CCN(Cc3nnnn3Cc3cccs3)CC2)cc(OC)c1OC | 22671* | 0.7 | -7.5 | 0.8
CCN(CC)S(=O)(=O)c1ccc2oc(C(=O)NCCN3CCOCC3)c(C)c2c1 | 5315 | -1.1 | -2.2 | -1.2
Cc1cc(OC2CCCCC2)nc(-c2ccccc2O)n1 | 22117* | ? | -3.8 | -3.8
Brc1c(CSc2nncn2-c2ccccc2)nc2ncccn12 | 3344 | 0.2 | 2.4 | -2.1
CC(C)C[C@H]1CN(CCCC[C@@H]2CNC(=O)C(=O)N2CCc2ccccc2)C(=O)C(=O)N1CCc1ccccc1 | 5389 | 0.2 | -11.1 | -6.1
O=C(CSc1nc(C2CC2)nc2ccccc12)N1c2ccccc2Sc2ccccc21 | 22153* | 2.1 | -0.7 | 0.7
CC(C)(C)OC(=O)C[C@@H]1C/C=C\C[C@H](CC(=O)NCCO)C(=O)N2CCC[C@H]2COC1=O | 2889 | 0.5 | -0.3 | -2.5
Nc1nnc(SCC(=O)Nc2ccc3c(c2)OCCO3)s1 | 17217* | -1.9 | -13.8 | -4.1
O=c1[nH]c(C2CCCN(S(=O)(=O)c3ccc(F)cc3)C2)nc2c1nnn2Cc1ccccc1 (stereo unspecified) | 21368* | 2.4 | -0.3 | 3.7
COc1ccc(N(C(=O)C(C)C)S(=O)(=O)c2ccc3c(c2)n(C)c(=O)n3C)cc1 | 2869 | 0.1 | 2.0 | 1.1
O=C(COc1ccc2c3c(c(=O)oc2c1)CCCC3)NCCCn1ccnc1 | 2505 | 10.7 | 7.4 | 22.5

Screening results as filed in PubChem.
